Source: PubChem BioAssay (National Center for Advancing Translational Sciences (NCATS))
Tau fluor cs: counter-screen for tau fibril formation inhibitors. 280,000 tested, 0.93% active. AID 1463. Potency, µM (top dose mostly 57.7 µM). tau K18 P301L Alexa594 fluorescence, heparin fibrillization; further: nearly all actives have a fitted effect of over 55% in size
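Human tau K18 P301L (15 uM unlabeled, 0.24 uM Alexa 594-labeled) in 100 mM sodium acetate pH 7 with 20 uM heparin, 6 hr at 37 C. ThT 30 uM added, 1 hr ambient; Alexa 594 FP and total fluorescence read at 555/632 nm.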
GoLoco inh red: inhibitors of human Gai1-RGS12 GoLoco interaction (red fluorophore); Gai1:RGS12 GoLoco peptide FP, rhodamine, 10 min; AID 880; Potency, µM (doses to about 61.6 µM), most hits filed as inhibitors; 230,000 tested, 0.44% active; active means well fitted inhibition curve with a large enough effect, not every such curve was filed as active; inactive means no such curve, though single readings can be large or run the other way; further: nearly all actives have a fitted effect of over 30% in size
TRb-SRC2 inh: disrupts binding of human TR beta to SRC2; Potency, µM (titrated, usually from 106 µM), hits mostly inhibitors; TRbeta-SRC2 peptide binding, fluorescence polarization; receptor liganded with 1 µM T3; 280,000 tested, 0.065% active; further: nearly all actives have a fitted effect of over 50% in size
Target sequence (P10828 whole entry, looked up): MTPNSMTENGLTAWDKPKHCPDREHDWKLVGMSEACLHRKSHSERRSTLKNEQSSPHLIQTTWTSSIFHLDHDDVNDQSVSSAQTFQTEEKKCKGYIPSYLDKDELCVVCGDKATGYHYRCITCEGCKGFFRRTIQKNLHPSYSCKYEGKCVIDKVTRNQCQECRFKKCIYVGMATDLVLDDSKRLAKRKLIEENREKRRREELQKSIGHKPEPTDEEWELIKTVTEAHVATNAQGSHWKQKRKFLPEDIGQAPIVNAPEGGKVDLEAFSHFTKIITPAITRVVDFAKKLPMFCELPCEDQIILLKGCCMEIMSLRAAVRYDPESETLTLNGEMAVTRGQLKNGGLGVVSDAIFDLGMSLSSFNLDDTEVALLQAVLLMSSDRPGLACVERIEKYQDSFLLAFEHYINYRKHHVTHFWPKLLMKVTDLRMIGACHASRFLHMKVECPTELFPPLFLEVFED
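Binding of a 20-amino-acid Texas Red SRC2 peptide (20 nM) to TRb ligand-binding domain (0.6 uM) with agonist T3 at 1 uM was followed by fluorescence polarization after a 5 hr room-temperature incubation.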
TR SRC2 fluor cs: counter-screen for TRb-SRC2 inhibitors: fluorescence interference; TRb/SRC2 Texas Red total fluorescence interference; Potency, µM (series often up to 106 µM); 280,000 tested, 0.29% active; AID 1479; active means well fitted curve in either direction with a large enough effect; inconclusive means small, poorly fitted or top-dose-only effect
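Flags fluorescent or light-absorbing compounds by total fluorescence, S + 2P, at 555 nm excitation and 632 nm emission. Mixture: 20 nM Texas Red SRC2 peptide, 0.6 uM human TRb LBD, 1 uM T3, 5% DMSO; compound exposure 5 h at ambient temperature.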
Tau ThT inhib: tau fibrillization inhibition (ThT binding). P10636. recombinant tau K18 P301L (four-repeat tau fragment), heparin-induced fibrillization, ThT fluorescence. Potency, µM (top dose mostly 57.4 µM), usual class: inhibitors. 270,000 tested, 2.1% active; further: nearly all actives have a fitted effect of over 55% in size
Target sequence (P10636 561-689 P618L limits assumed): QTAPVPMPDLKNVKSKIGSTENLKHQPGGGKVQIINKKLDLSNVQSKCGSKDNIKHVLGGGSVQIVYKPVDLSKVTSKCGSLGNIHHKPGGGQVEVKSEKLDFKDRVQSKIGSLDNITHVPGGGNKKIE
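Recombinant human tau K18 fragment […] carrying P301L, 15 uM unlabeled plus 0.24 uM Alexa 594-labeled, was fibrillized with 20 uM heparin in 100 mM sodium acetate pH 7 for 6 hr at 37 C; 30 uM ThT fluorescence read after 1 hr.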
Tau fibril FP: tau fibrillization inhibition (FP); P10636; K18 P301L tau heparin fibrillization, Alexa594 FP, 6 h; Potency, µM (titrated, usually from 57.7 µM), usual class: inhibitors; 280,000 tested, 0.39% active; AID 1468; further: nearly all actives have a fitted effect of over 55% in size
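Recombinant K18 P301L […], labeled with Alexa 594 at 0.24 uM over 15 uM unlabeled; heparin inducer 20 uM final; 37 C, 6 hr; FP endpoint.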
Large screens that a line does not name were inactive; [ ] = dose if it differs, or a comment. Hits are enriched below; roughly 3.2% of the tested compounds scored in any of these assays. Unless noted, the call rests on the fitted dose curve; in most records, active means well fitted curve in the direction sought with a large enough effect; inconclusive means small, poorly fitted or top-dose-only effect, or another doubt; inactive means no such curve, though single readings can be large; an effect the other way counts as inactive or inconclusive.

O=C1c2ccccc2C(=O)N1CC(O)COCc1ccccc1 (stereo unspecified)	none
C=CC[n+]1c(-c2ccc(OCC)cc2)csc1NNC(=O)Nc1ccccc1	Tau fluor cs inconclusive, Tau ThT inhib 13µM
O=C(Nc1cccc([N+](=O)[O-])c1)c1cccc(C(=O)Nc2cccc([N+](=O)[O-])c2)c1	Tau fluor cs inconclusive
Cc1cc2nc3[nH]c4c(Cl)cc(Cl)cc4c3nc2cc1C	none (no result: Tau fluor cs, TRb-SRC2 inh, TR SRC2 fluor cs, Tau ThT inhib, Tau fibril FP)
CCOC(=O)c1c(C)oc2c1c(C=NCCO)c(O)c1ccccc12	Tau fluor cs inconclusive, Tau ThT inhib 13µM
CC(Oc1ccccc1)C(=O)Nc1ccccc1O (stereo unspecified)	none
COC(=O)/C(=N/Nc1ccccc1Cl)Sc1nnc(C(O)c2ccccc2)n1-c1ccccc1 (stereo unspecified)	TR SRC2 fluor cs 35µM[quencher]
CCSCCc1nnc(NC(=O)Nc2cccc(C(F)(F)F)c2)s1	Tau fluor cs inconclusive, Tau fibril FP 11µM
COc1c(O)c(O)cc2c1oc1c3ccccc3oc(=O)c21	Tau fluor cs 10µM[quencher], Tau ThT inhib 7.94µM, Tau fibril FP inconclusive
NCCCC[C@H](N)C(=O)N[C@@H](CCCN=C(N)N)C(=O)N1CCC[C@H]1C(=O)N1CCC[C@H]1C(=O)NCC(=O)N[C@@H](Cc1ccccc1)C(=O)N[C@@H](CO)C(=O)N1CCC[C@H]1C(=O)N[C@@H](Cc1ccccc1)C(=O)O	none (no result: Tau fluor cs, GoLoco inh red, Tau ThT inhib, Tau fibril FP)
CC(=O)C(=Nc1ccccc1Cl)NNc1ccc(Cl)cc1	Tau fluor cs inconclusive, Tau ThT inhib 6.3µM, Tau fibril FP inconclusive
O=C(NCc1ccco1)c1cccc(Nc2nc3ccc(Br)cc3[nH]2)c1	Tau fluor cs 10µM[quencher], Tau ThT inhib 28.2µM, Tau fibril FP inconclusive
CCn1c(SC(C)C)nnc1-c1cc(-c2ccccc2)sc1N	Tau fluor cs inconclusive, Tau ThT inhib 13µM
Cc1ccc(N2C(=O)[C@@H]3[C@H](C2=O)C2c4ccccc4C=NN2[C@@H]3C(=O)c2ccc(Cl)cc2)cc1 (stereo partly specified)	none
O=C(Nc1ccc(F)cc1)Nc1ccccc1NS(=O)(=O)c1cccs1	Tau fluor cs inconclusive (no result: GoLoco inh red)
CCC(C(=O)NCc1ccccc1Cl)n1nc(C)c2sc3ccccc3c2c1=O (stereo unspecified)	none (no result: GoLoco inh red)
CC1=NN(c2ccccc2)C(=O)/C1=C\C=C1/N(C)c2ccccc2C1(C)C	Tau fluor cs inconclusive, Tau ThT inhib 2.2µM, Tau fibril FP inconclusive
CC(C)N1CC=C2C(C#N)=C(N)C(C#N)(C#N)C(c3ccccc3)C2C1 (stereo unspecified)	Tau ThT inhib inconclusive, Tau fibril FP inconclusive
COc1ccc(NC(=O)c2c(C)oc3ccc(O)c(CN4CCCCCC4)c23)cc1Cl	TR SRC2 fluor cs 794µM[quencher] (no result: GoLoco inh red)
CCN(CC)c1ccc(/C=N/NC(=O)c2ccc(Br)o2)cc1	Tau fluor cs inconclusive, Tau ThT inhib 3.2µM
CCCCC/C=C\C[C@@H](O)/C=C/C=C\C/C=C\CCCC(=O)O	none
Cc1cc(N/N=C/c2ccc(F)cc2)nc(NCc2ccccc2)n1	Tau fluor cs inconclusive
CCN(CC)c1ccc(/C=c2\sc3nnc(-c4ccccc4Cl)n3c2=O)cc1	Tau ThT inhib 7.1µM
O=C(NC1CCCC1)O[C@@H]1C(=O)c2cc(Br)ccc2O[C@H]1c1ccc2c(c1)OCO2	none
Nc1ccc2nc(SCc3ccccc3F)sc2c1	Tau fluor cs 0.56µM[quencher], Tau fibril FP inconclusive (no result: Tau ThT inhib)
O=C(CSc1nnc(SCc2ccccc2)s1)N/N=C/C=C/c1ccco1	TR SRC2 fluor cs inconclusive, Tau ThT inhib inconclusive, Tau fibril FP inconclusive
CC(=O)Nc1ccc(S(=O)(=O)NCc2ccc3c(c2)cc(C)n3C)cc1	Tau fluor cs inconclusive, TR SRC2 fluor cs inconclusive, Tau ThT inhib inconclusive
COC(=O)c1cc(NC(=O)c2cc3c(-c4ccccc4F)nn(C)c3s2)cc(C(=O)OC)c1	Tau ThT inhib inconclusive, Tau fibril FP inconclusive (no result: GoLoco inh red)
CC(=O)Nc1ccc(S(=O)(=O)N2CCN(S(=O)(=O)N3CCCCC3)CC2)cc1	none
CCc1ccc(-n2cccc2/C=C2/C(=N)N3C(=NC2=O)SN=C3S(C)(=O)=O)cc1	Tau ThT inhib inconclusive
